According to PubChem BioAssay (NCI):
About 79,000 compounds went through this panel and 15% of them were active in at least one assay; those are over-represented in the sample as a whole. A number with no mark means an inactive call. Calls of active or inactive are those of the source. Cut-off read from the data, not from the text of the source: active = growth inhibition above about 70%; inactive = the rest.

Assay: NCI Yeast Anticancer Drug Screen. Data for the mec2-1 strain (AID 157)
Settings: S. cerevisiae mec2-1 strain, stronger effect = higher value
Protocol: Growth inhibition of yeast strains with defined genetic alterations is measured as a screen for potential anti-cancer activity. Selected strains with alterations in DNA damage repair or cell cycle control were exposed to compounds and growth inhibition was measured relative to vehicle treated controls. The strain used in this assay is mec2-1

[1] = at 5.0 µM (retest, dose inferred, filed as 0.5)
[2] = at 50.0 µM (retest, dose inferred, filed as 5.0)

| Structure (SMILES) | growth inhibition (at 1.2 µM) [%] | growth inhibition (at 3.7 µM) [%] | growth inhibition [1] [%] | growth inhibition (at 11.0 µM) | growth inhibition (at 33.0 µM) | growth inhibition [2] | growth inhibition (at 50.0 µM) | growth inhibition (at 100.0 µM) |
| --- | --- | --- | --- | --- | --- | --- | --- | --- |
| CCCCCCCCSC1=C(Cl)C(=O)C(OC)=C(OC)C1=O | -37 | -30 | 24 | -4% | 13% | 68% | 54.1% | 80% (active) |
| S=C1C(=Nc2ccccc2)N(c2ccccc2)/C(=N\c2ccccn2)N1c1ccccc1 | -7 | -1 | 24 | 28% | 99% (active) | 98% (active) | 97.9% (active) | 97% (active) |
| CC(C)(C)c1ccc2c(c1)C(=O)c1ccccc1C2=O | -6 | -6 | 8 | -6% | -9% | 8% | -17.9% | -5% |
| O=C(NCCCCN(CCCNC(=O)C(F)(F)F)Cc1ccccc1)C(F)(F)F | 14 | 11 | 14 | 14% | 0% | 75% (active) | -9.05% | -13% |
| CCN1CCC(O)(c2ccc(Oc3ccc(C)cc3)cc2)C(C(=O)c2ccc(Oc3ccc(C)cc3)cc2)C1 (stereo not given) | -9 | -1 | 2 | 98% (active) | 97% (active) | 97% (active) | 92% (active) | 94% (active) |
